A short description of test [1]: inhibitors of TNFa-induced NFkB p65 translocation, primary screen, imaging, HUVEC, MLSMR starter and 10KST1 sets (AID 438;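 active means inhibition above 20% together with a positive visual image hit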;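 further: compound added about 3h40 before a 20 min TNFalpha stimulation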;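 on inhibition: signal is the nuclear over cytoplasmic p65 intensity ratio per well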). The conditions noted are these: HUVEC TNFa-induced p65 nuclear translocation; cell count: measured here: nuclei count (cytotoxicity indicator), at 2.08 µM; inhibition: at 2 µM, stronger effect = higher value, 0% TNFa-plus-vehicle, 100% no-TNFa wells.
Test [2] in a line: inhibitors of mutant huntingtin aggregation, primary screen, imaging, exon1htt(103Q)mCFP cells, high-content imaging (AID 483;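 active means visual image review flags a hit and inhibition of aggregation exceeds 20%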;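 further: compound exposure lasted 3 days before fixation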;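 on nuclei count: percent of the per-plate median nuclei count of sample wells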). The conditions noted are these: exon1htt(103Q)mCFP cell line, aggregate imaging, at 2 µM; inhibition of aggregation: stronger effect = higher value; nuclei count: measured here: cell count, toxicity.
A short description of test [3]: inhibitors of E-selectin induction by TNFa, primary screen, imaging, HUVEC, immunofluorescence, MLSMR starter and 10KST1 sets (AID 487;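 active means visually confirmed hit in the image check and inhibition above 20%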;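 on inhibition: signal is fraction of cell area covered by stained E-selectin grains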;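 on nuclei count: 100% = median nuclei count of all wells on the same plate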). The conditions noted are these: HUVEC TNFalpha-induced E-selectin immunofluorescence imaging, at 2 µM; inhibition: stronger effect = higher value; nuclei count: measured here: cell number, toxicity.
The target in test [4] is Voltage-gated potassium channel subunit beta-2 (Rattus norvegicus) (UniProt P62483). Nature of the test: KvBeta enzyme negative modulators, primary screen, biochemical, NADPH fluorescence (AID 622;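 active means fluorescence slope higher than the sample average by over 3 SD, cut at about -0.22 in these data, passing the limit was not always enough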;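 further: slope of raw intensity against log time taken from 70 to 1610 s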). The conditions noted are these: recombinant KvBeta, 4-cyanobenzaldehyde reduction, at 10 µM, stronger effect = higher value.
Voltage-gated potassium channel subunit beta-2 (Rattus norvegicus), sequence (P62483 whole entry, looked up): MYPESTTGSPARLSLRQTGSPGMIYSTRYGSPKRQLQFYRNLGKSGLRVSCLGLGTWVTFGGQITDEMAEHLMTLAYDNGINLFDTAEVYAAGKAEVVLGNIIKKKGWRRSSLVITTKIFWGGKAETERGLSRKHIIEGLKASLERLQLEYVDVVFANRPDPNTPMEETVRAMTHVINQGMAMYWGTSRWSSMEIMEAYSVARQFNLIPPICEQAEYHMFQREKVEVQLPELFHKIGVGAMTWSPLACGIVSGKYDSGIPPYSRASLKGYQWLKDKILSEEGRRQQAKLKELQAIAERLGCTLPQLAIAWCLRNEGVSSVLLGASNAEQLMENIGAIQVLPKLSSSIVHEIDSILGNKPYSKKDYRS
Test [5] shares this target. Nature of the test: KvBeta positive modulators, primary screen, biochemical, NADPH fluorescence (AID 623).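 Further: fluorescence intensity change per second fitted from 20 to 320 s.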 The conditions noted are these: Recombinant KvBeta, NADPH fluorescence decrease slope, 10 min; at 10 µM; stronger effect = lower value.
Test [6] concerns the target Alpha-2C adrenergic receptor (Homo sapiens) (UniProt P18825). Nature of the test: modulators of alpha2C/GIRK thallium flux, primary screen, cell-based, HEK293 alpha2C/GIRK1/2 (AID 624;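 active means fluorescence slope after compound addition differing from the mean of all screened samples at 99.7% confidence, in either direction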;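 further: slope of fluorescence ratio to pre-addition baseline per second over 15 to 24 s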). The conditions noted are these: thallium flux BTC fluorescence, at 10 µM, actives lie on both sides.
Test [7] can be described thus: inhibitors of Sendai virus-induced IRF3 signaling, primary screen, TLR/RLR signaling modifier project, cell-based, Sendai virus stimulus, luciferase, 10K MLSCN set (AID 602276;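 active means inhibition at or above 50% at 10 µM; inactive means inhibition below 50%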;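 further: firefly luciferase from ISG56 promoter only with Renilla not read in this screen; 0% = Sendai virus plus DMSO and 100% = medium plus DMSO without virus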). The conditions noted are these: HEK293 RL24 IRF3 luciferase reporter, at 10 µM, stronger effect = higher value.
Test [8] in a line: inhibitors of poly I:C-induced TLR3 signaling, primary screen, cell-based, poly I:C stimulus, luciferase, 10K MLSCN set (AID 602277;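 active means inhibition of the reporter signal at or above 50%; inactive means inhibition below 50%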). The conditions noted are these: HEK293-TLR3 RL24 IRF3 luciferase reporter, at 10 µM, stronger effect = higher value. For orientation: A reporter such as luciferase makes a cellular process visible.

Experimental findings from PubChem BioAssay are described below.

The source made the active and inactive calls.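 How the source made its calls, unless noted: active means NADPH fluorescence slope more negative than the mean of all samples by about 3 SD, 99.7% confidence; inactive means the rest.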

Alpha-2C adrenergic receptor (Homo sapiens), sequence (P18825 whole entry, looked up): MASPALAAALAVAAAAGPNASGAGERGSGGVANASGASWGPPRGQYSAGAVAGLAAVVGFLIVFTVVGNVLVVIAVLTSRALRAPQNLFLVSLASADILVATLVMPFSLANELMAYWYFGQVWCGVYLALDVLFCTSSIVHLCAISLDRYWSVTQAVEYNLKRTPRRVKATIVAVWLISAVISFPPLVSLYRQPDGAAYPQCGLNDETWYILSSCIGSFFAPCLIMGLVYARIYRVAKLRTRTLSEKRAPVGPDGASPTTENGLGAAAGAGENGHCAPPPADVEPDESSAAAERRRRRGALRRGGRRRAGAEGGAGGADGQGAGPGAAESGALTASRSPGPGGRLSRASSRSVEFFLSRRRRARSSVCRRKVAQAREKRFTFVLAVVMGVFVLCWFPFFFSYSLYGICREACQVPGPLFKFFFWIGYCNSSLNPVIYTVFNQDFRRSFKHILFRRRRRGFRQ

In the case of `COc1ccccc1Cn1nnc2c(=O)[nH]c(C3CCN(C(=O)c4ccccc4Cl)CC3)nc21`, the cell count in test [1] came to 324. The inhibition (as a rule, the change of the read-out against control, counted positive when it falls) is 3.2% (inactive) in test [1], -5.4% (inactive) in test [3], 18.5% (inactive) in test [7] and 40.2% (inactive) in test [8]. The inhibition of aggregation in test [2] is 1.4% (inactive). Further, the values for the nuclei count in test [2] and in test [3] were 109% and 98%, respectively. For the same compound, the fluorescence slope in test [4] is -0.624 (inactive). In test [5], the NADPH fluorescence slope was -1.1e-05 (inactive). The slope in test [6] is 0.00545 (inactive).

`CCOC(=O)Cc1ccc(NS(=O)(=O)c2ccc(SC)cc2)cc1`: in test [1], the cell count is 326. Besides, the inhibition was -7.2% (inactive) in test [1], -95.5% (inactive) in test [3], -2.4% (inactive) in test [7] and 9.62% (inactive) in test [8]. In test [2], the inhibition of aggregation was -3.4% (inactive). For the same compound, the values for the nuclei count in test [2] and in test [3] were 97.6% and 109%, respectively. The fluorescence slope in test [4] is -0.494 (inactive). For the same compound, the NADPH fluorescence slope in test [5] was -6.8e-05 (inactive). Moreover, the slope in test [6] was 0.00542 (inactive).

Regarding `CCn1cc(C(=O)NC2CCc3ccccc32)c(=O)c2ccc(C)nc21` (centres undefined), in test [1], the cell count amounted to 727. For the same compound, the inhibition in test [1] was -2.2% (inactive); in test [3] it was -37% (inactive); in test [7], 7.46% (inactive); in test [8], 13.4% (inactive). Further, in test [2], the inhibition of aggregation is -0.4% (inactive). Also, the results for the nuclei count in test [2] and in test [3] were 100% and 110%, respectively. Besides, in test [4], the fluorescence slope is -0.559 (inactive). For the same compound, the NADPH fluorescence slope in test [5] was 2.4e-05 (inactive). The slope in test [6] was 0.00594 (inactive).

For `CC(=O)c1ccccc1NS(=O)(=O)c1c(C)nn(-c2ccccc2)c1C`, in test [1], the cell count is 580. Moreover, the inhibition is -2.4% (inactive) in test [1], -74.1% (inactive) in test [3], -4.38% (inactive) in test [7] and 98.9% (active) in test [8]. Moreover, in test [2], the inhibition of aggregation is 2.3% (inactive). The nuclei count in test [2] was found to be 113%; in test [3], 92.7%. Also, the fluorescence slope in test [4] is -0.308 (inactive). For the same compound, the NADPH fluorescence slope in test [5] was -5e-05 (inactive). Besides, in test [6], the slope is 0.00448 (inactive).

In the case of `c1ccc2c(c1)CNc1ccccc1C2`, in test [1], the cell count came to 526. Also, the inhibition in test [1] was -11.2% (inactive); in test [3], -30% (inactive); in test [7], 7.99% (inactive); in test [8], 10.2% (inactive). In addition, the inhibition of aggregation in test [2] was 30.2% (inactive). Also, the figures for the nuclei count in test [2] and in test [3] were 83.2% and 86.7%, respectively. In addition, in test [4], the fluorescence slope was -0.517 (inactive). The NADPH fluorescence slope in test [5] is 2.1e-06 (inactive). In addition, in test [6], the slope is 0.00468 (inactive).

As for `O=C(Nc1ccccc1C(=O)N1CCN(c2ccccc2)CC1)c1ccco1`, the cell count in test [1] was found to be 300. The inhibition in test [1] is -5.1% (inactive); in test [3] it was -73.2% (inactive); in test [7], 0.26% (inactive); in test [8], -6.86% (inactive). For the same compound, in test [2], the inhibition of aggregation is 6.3% (inactive). The nuclei count in test [2] worked out at 98.2%; in test [3], 111%. In addition, in test [4], the fluorescence slope is -0.605 (inactive). The NADPH fluorescence slope in test [5] is -2.1e-05 (inactive). In addition, in test [6], the slope is 0.00253 (inactive).

Turning to `Cc1cc(=O)[nH]c(SCc2nc3ncccn3c2Br)n1`, in test [1], the cell count worked out at 636. The inhibition in test [1] is -2.4% (inactive); in test [3], -32.2% (inactive); in test [7], 8.84% (inactive); in test [8], 23.4% (inactive). Moreover, in test [2], the inhibition of aggregation was -10.4% (inactive). Also, the nuclei count was 76.5% in test [2] and 107% in test [3]. Further, the fluorescence slope in test [4] is -0.27 (inactive). The NADPH fluorescence slope in test [5] was -6.4e-06 (inactive). For the same compound, the slope in test [6] is 0.00645 (inactive).

Turning to `CN(C)c1nc(SCCOC(=O)c2ccccc2)nc(N(C)C)n1`, the cell count in test [1] was 775. For the same compound, the inhibition in test [1] is -4.7% (inactive); in test [3], -45.1% (inactive); in test [7], 8.47% (inactive); in test [8], 11.2% (inactive). The inhibition of aggregation in test [2] is -21.8% (inactive). In addition, the nuclei count in test [2] was found to be 118%; in test [3], 102%. In addition, in test [4], the fluorescence slope is -0.385 (inactive). The NADPH fluorescence slope in test [5] is 2.1e-06 (inactive). The slope in test [6] is 0.00433 (inactive).

On to `O=C(c1ccc(Cl)cc1)N1CCCCC(Sc2nnc(-c3ccc4c(c3)OCO4)o2)C1=O` (centres undefined), for which the cell count in test [1] stood at 505. Besides, the inhibition in test [1] was -13.7% (inactive); in test [3] it was -71.6% (inactive); in test [7] it was -180% (inactive); in test [8] it was 92% (active). The inhibition of aggregation in test [2] is 14.1% (inactive). The nuclei count was determined as 93.7% in test [2] and 145% in test [3]. Besides, the fluorescence slope in test [4] was -0.624 (inactive). In addition, the NADPH fluorescence slope in test [5] was -3.6e-05 (inactive). The slope in test [6] was 0.00978 (inactive).

Regarding `O=C1CCCC2=C1C(c1cccs1)n1nc(SCc3ccccc3F)nc1N2` (centres undefined), the cell count in test [1] was determined as 694. For the same compound, the inhibition in test [1] is 8.6% (inactive); in test [3], -30.7% (inactive); in test [7] it was -24.2% (inactive); in test [8], -0.597% (inactive). For the same compound, in test [2], the inhibition of aggregation is 16.5% (inactive). Moreover, the nuclei count was determined as 109% in test [2] and 79.7% in test [3]. Besides, the fluorescence slope in test [4] was -0.505 (inactive). Besides, the NADPH fluorescence slope in test [5] was 3.2e-05 (inactive). Further, the slope in test [6] is 0.00593 (inactive).

Regarding `OC(CN1CCN(c2ccccn2)CC1)Cn1c2ccccc2c2ccccc21` (centres undefined), in test [1], the cell count is 386. Further, the inhibition in test [1] is 5.1% (inactive); in test [3], -14.4% (inactive); in test [7], 1.54% (inactive); in test [8], 21.8% (inactive). Moreover, the inhibition of aggregation in test [2] is 7.2% (inactive). Besides, the results for the nuclei count in test [2] and in test [3] were 104% and 107%, respectively. For the same compound, the fluorescence slope in test [4] was -0.472 (inactive). For the same compound, the NADPH fluorescence slope in test [5] was 5.1e-05 (inactive). Further, the slope in test [6] was 0.00493 (inactive).

Regarding `O=C(OCC#CCSc1nc2ccccc2s1)c1ccco1`, the cell count in test [1] amounted to 639. In addition, the inhibition in test [1] was -19.8% (inactive); in test [3] it was -28.5% (inactive); in test [7], -14.4% (inactive); in test [8], -21.9% (inactive). Also, the inhibition of aggregation in test [2] was -8.9% (inactive). Also, the nuclei count in test [2] came to 116%; in test [3] it was 100%. For the same compound, in test [4], the fluorescence slope is -0.471 (inactive). Besides, the NADPH fluorescence slope in test [5] is 2.6e-05 (inactive). For the same compound, the slope in test [6] was 0.00607 (inactive).

Consider `Cc1ccc(NC(=O)CSc2nnc(Cc3cccn3C)n2-c2ccc(F)cc2)cc1`, for which the cell count in test [1] was 562. In addition, the inhibition is 12.9% (inactive) in test [1], -118% (inactive) in test [3], 8.62% (inactive) in test [7] and 23.7% (inactive) in test [8]. Besides, the inhibition of aggregation in test [2] was -6.4% (inactive). The nuclei count in test [2] is 98.7%; in test [3] it was 91.3%. The fluorescence slope in test [4] was -0.586 (inactive). Further, the NADPH fluorescence slope in test [5] is -2.1e-06 (inactive). In addition, the slope in test [6] was 0.00658 (inactive).

Turning to `CCOC(=O)c1sc2cccc(F)c2c1N`, the cell count in test [1] worked out at 546. In addition, the inhibition was -17.8% (inactive) in test [1], 4.5% (inactive) in test [3], -3.55% (inactive) in test [7] and -14.4% (inactive) in test [8]. For the same compound, the inhibition of aggregation in test [2] was 24.4% (inactive). Also, the results for the nuclei count in test [2] and in test [3] were 102% and 110%, respectively. Further, in test [4], the fluorescence slope was -0.319 (inactive). Moreover, the NADPH fluorescence slope in test [5] is -7.4e-05 (inactive). The slope in test [6] was 0.00522 (inactive).
